This passage reports Potency results from PubChem BioAssay AID2061319 (National Center for Advancing Translational Sciences (NCATS), 2025).

Records with an inconclusive call do not appear. Activity calls are given as the source filed them. Calls come from the whole dose curve; as a rule, active = well fitted inhibition curve with a large enough effect; inconclusive = small, poorly fitted or top-dose-only effect; inactive = flat fitted curve, though single readings scatter. Square brackets hold non-standard residues; d marks the D form. Peptide text beside a SMILES is read from it. Dolaproine = CO[C@@H]([C@@H]1CCCN1)[C@@H](C)C(=O)O; Dil = CC[C@H](C)[C@H](NC)[C@@H](CC(=O)O)OC; NMeV = CN[C@H](C(=O)O)C(C)C

The nature of this assay: Identification of antibody-drug conjugate (ADC) payloads which are substrates of ATP-binding cassette drug efflux transporters: ABCG2-H460-MX20 cell line with Ko143. To be noted: H460-MX20 (ABCG2) + Ko143, CellTiter-Glo viability, 48 h; series mostly up to 28.7 µM. An excerpt:
Antibody-drug conjugates (ADCs) feature an antibody recognizing a specific protein joined to a potent toxic payload. Numerous antibody-drug conjugates have received FDA approval; however, clinical resistance arises. Resistance mechanisms include decreased expression or mutation of the antibody target, impaired payload release, or increased expression of ATP-binding cassette (ABC) efflux transporters associated with multidrug resistance. We therefore sought to characterize the interaction of ABC multidrug transporters with ADC payloads. We performed a high-throughput screen with 27 common ADC payloads using cells lines expressing ABC transporters P-glycoprotein (P-gp, encoded by ABCB1) or ABCG2 (encoded by ABCG2). Confirmatory assays were also performed using cells transfected to express P-gp, ABCG2, or MRP1 (encoded by ABCC1). Several commonly used ADC payloads were substrates of P-gp, including calicheamicin gamma1, monomethyl auristatin E, DM1, and DM4. All the pyrrolobenzodiazepines tested - SJG136, SGD-1882, SG2057, and SG3199 - were substrates of P-gp, ABCG2, and MRP1. […] These findings highlight the risk of transporter-mediated resistance with certain ADC payloads and underscore the importance of selecting payloads that evade ABC transporter recognition in future ADC development.
HEK-293 cells were transfected with empty vector (pcDNA) or vector containing the human ABCB1 (MDR-19), ABCG2 (R-5), or ABCC1 gene (MRP1) and were maintained in EMEM with 2 mg/mL G418 added to maintain transporter expression. The HeLa derivative KB-3-1 and the P-gp overexpressing KB-8-5-11 subline were maintained in DMEM; KB-8-5-11 additionally received 100 ng/mL colchicine. H460 parental cells were obtained from the Division of Cancer Treatment and Diagnosis Tumor Repository, National Cancer Institute at Frederick, MD and were cultured in RPMI. The ABCG2 expressing subline H460 MX20 was generated by selecting H460 cells in 20 nM mitoxantrone. Media in all cases was supplemented with 10% FBS and 1% penicillin-streptomycin. We explored 27 common ADC payloads, in two orthogonal, paired cell line sets-a drug selected and transfected set for each transporter--to identify substrates of the ABC transporters P-gp and ABCG2. Compounds were sourced from Levena Biopharma (San Diego, CA), Selleck Chem (Houston, TX), ChemieTek (Indianapolis, IN), or Microsource Discovery Systems (Gaylordsville, CT). Screening was performed as previously described. Briefly, cells were plated at a density of 500 cells/well in 1536 well plates with compounds added using a 1536-head pin tool (Kalypsys, San Diego CA). Cells were incubated with cytotoxic drugs and processed with CellTiter Glo reagent (Promega, Madison, WI) to determine viability after 48 hours. P-gp substrates were identified by comparing compound activity between paired sets of low-expressing (sensitive) and over-expressing (resistant) cell lines.
For orientation: In ATP-based viability assays light output follows the ATP content of the culture.
As for `COc1cccc2c1C(=O)c1c(O)c3c(c(O)c1C2=O)C[C@@](O)(C(=O)CO)C[C@@H]3O[C@H]1C[C@H]2[C@H](O[C@@H]3[C@@H](OC)OCCN32)[C@H](C)O1`, the Potency is 0.2 nM (active).
Turning to `CC[C@H](C)[C@@H]([C@H](N)CC(=O)N1CCC[C@H]1[C@H](OC)[C@@H](C)C(=O)N[C@@H](Cc1ccccc1)c1nccs1)N(C)C(=O)[C@@H](NC(=O)[C@@H](NC)C(C)C)C(C)C`, the Potency result was “inactive”.
For `COC(=O)c1cc2c3c(cc(O)c2[nH]1)N(C(=O)c1cc2cc(OC)c(OC)c(OC)c2[nH]1)CC3CCl` (stereo not given) the value was 0.8 nM (active); for `CC(C)(C)OC(=O)Nc1ccc2[nH]c(C(=O)N3C[C@@H](CCl)c4c3cc(O)c3ccccc43)cc2c1`, 6.7 nM (active); for `CN(C)CCOc1ccc2[nH]c(C(=O)N3C[C@@H](CCl)c4c3cc(O)c3ccccc43)cc2c1`, 0.5 nM (active).
For `CCN(C(C)=O)[C@H]1CO[C@@H](O[C@H]2[C@H](O[C@H]3C#C/C=C\C#C[C@]4(O)CC(=O)C(NC(=O)OC)=C3/C4=C\CSSSC)O[C@H](C)[C@@H](NO[C@H]3C[C@H](O)[C@H](SC(=O)c4c(C)c(I)c(O[C@@H]5O[C@@H](C)[C@H](O)[C@@H](OC)[C@H]5O)c(OC)c4OC)[C@@H](C)O3)[C@@H]2O)C[C@@H]1OC` the value was 13.4 nM (active); for `CCc1c2c(nc3ccc(O)cc13)-c1cc3c(c(=O)n1C2)COC(=O)[C@]3(O)CC`, 150 nM (active).
For `CCN[C@H]1CO[C@@H](O[C@H]2[C@H](O[C@H]3C#C/C=C\C#C[C@]4(O)CC(=O)C(NC(=O)OC)=C3/C4=C\CSSSC)O[C@H](C)[C@@H](NO[C@H]3C[C@H](O)[C@H](SC(=O)c4c(C)c(I)c(O[C@@H]5O[C@@H](C)[C@H](O)[C@@H](OC)[C@H]5O)c(OC)c4OC)[C@@H](C)O3)[C@@H]2O)C[C@@H]1OC` the value was 3.8 nM (active); for `CC[C@H](C)[C@@H]([C@@H](CC(=O)N1CCC[C@H]1[C@H](OC)[C@@H](C)C(=O)N[C@@H](Cc1ccccc1)C(=O)O)OC)N(C)C(=O)[C@@H](NC(=O)[C@@H](NC)C(C)C)C(C)C` (H-[NMeV]V[Dil][Dolaproine]F-OH), 15000 nM (active); for `COc1cccc2c1C(=O)c1c(O)c3c(c(O)c1C2=O)C[C@@](O)(C(=O)CO)C[C@@H]3O[C@H]1C[C@H](N)[C@H](O)[C@H](C)O1`, 598 nM (active).
